According to PubChem BioAssay AID431 (Sanford-Burnham Center for Chemical Genomics, 2006):
In all, about 63,000 compounds went through this assay and about 1,100 (1.7%) were called active. The sample as a whole holds a higher share of actives than the screen did. Measured potencies and affinities stand elsewhere. A number with no mark means an inactive call.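 Rule for the calls: active = compounds whose percent cytotoxicity in the single-dose primary screen, scaled between solvent and toxic-drug controls, exceeds 50; inactive = the rest.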

Assay: viability loss of HPDE-C7K cells – cell-based, fluorescence, HTS, primary screen (AID 431);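 note: 0% = DMSO solvent wells and 100% = doxorubicin-treated wells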
Details: HPDE-C7K KRASV12 cells, Alamar Blue viability, 48 h; at 10 µM; hits give high values

Compound	cytotoxicity
O=C(c1cc(Cl)ccc1Cl)N1CCN(c2ccccn2)CC1	1.5%
C=CCn1c(SCC(=O)Nc2c(C)cccc2C)nnc1-c1cnccn1	-10%
COc1cc(C2CC(=O)C=C(O)C2)cc(OC)c1OC (configuration not stated)	-10%
O=C(CSc1nc2ccccc2c(=O)n1Cc1ccco1)NCc1ccco1	-11.8%
CC1(C)OC(=O)C2(Cc3ccccc3N3CCCCC32)C(=O)O1 (configuration not stated)	-0.5%
COc1ccccc1-c1noc(-c2ccccc2C(=O)N2CCOCC2)n1	-11.4%
COc1cc2nc(N3CCN(C(=O)c4ccco4)CC3)nc(N)c2cc1OC	90.2% (active)
N=c1n(Cc2ccccc2)c2ccccc2n1CC(O)COc1ccccc1 (configuration not stated)	53% (active)
Cc1cc(S(=O)(=O)N2CCC(NC(=O)C34CC5CC(CC(C5)C3)C4)CC2)ccc1-n1cnnn1	-5.5%
CCOC(=O)N1CCN(C(=O)c2cc(-c3ccc(OCC)cc3)nc3ccccc23)CC1	63.5% (active)
COc1ccc(CCNC(=O)c2cnccn2)cc1	-0.7%
Cc1cc(Nc2ccccc2)nc(-c2ccccc2O)n1	1.4%
O=C(CCn1c(=O)[nH]c2ccccc2c1=O)N1CCN(c2cccc(C(F)(F)F)c2)CC1	-4.3%
CCc1ccc(NC(=O)c2noc3c2CCCCC3)cc1	3.4%
O=C(CSc1ncnc2sc3c(c12)CCCCC3)NCc1ccco1	1.1%
N#CC1=C(SCC(=O)NC23CC4CC(CC(C4)C2)C3)NC(=O)C(C#N)C12CCCCC2 (configuration not stated)	45.6%
Cc1ccccc1-n1c(C)nnc1SCC(=O)NCC1CCCO1 (configuration not stated)	-1.6%
CCOC(=O)COC(=O)c1ccc(O)cc1	1.8%
O=C(Nc1cccnc1)c1ccc(COc2ccccc2Br)o1	30.3%
CCOc1cc(NC(=O)c2ccco2)c(OCC)cc1NC(=O)c1cc(OC)c(OC)c(OC)c1	7.5%
C=CC(=C)CC(NC)c1ccccc1 (configuration not stated)	8.2%

Compound	cytotoxicity
CCn1c(CN2CCCCCC2=O)nnc1SCc1cnc(-c2ccccc2)s1	-1.7%
Cc1nc(SCc2c(F)cccc2Cl)c2c(=O)n(C)c(=O)n(C)c2n1	-12.8%
COc1ccc(-c2nnc(SCc3ccccc3)n2N)cc1	-12.1%
COc1ccccc1N(CN1C(=O)c2ccccc2C1=O)C(=O)c1cccnc1	-10%
CC(C)c1ccc(OC(=O)NCCO)cc1	-6.6%
O=C1SC(SCc2ccccc2)=N/C1=C\c1ccco1	42.6%
CC(=O)N1CCc2cc(C(=O)CN3CCN(c4cccc(Cl)c4)CC3)ccc21	-4%
C(=C\c1ccccc1)/CN1CCN(C(c2ccccc2)c2ccccc2)CC1	2.8%
CCCCNC(=O)c1ccccc1C(=O)NCCCC	-2.3%
O=C(Cc1ccc2c(c1)OCCO2)c1c(O)cc(O)cc1O	62.7% (active)
CCOc1ccccc1NC(=O)Cn1nnc(C(=O)NCc2ccco2)c1N	55.3% (active)
O=S(=O)(Nc1cccc2ncccc12)c1cccs1	25.3%
CCCCn1c(=N)n(CC(O)COc2ccccc2)c2ccccc21 (configuration not stated)	13.3%
C=CCc1ccccc1OCC(O)CN1CCN(c2ccccc2OC)CC1 (configuration not stated)	6.9%
CCC(=O)Nc1ccc(NC(=O)c2cc3ccccc3o2)cc1	-17.1%
C=CCn1c(=N)n(CC(=O)OC)c2ccccc21	8.1%
C[C@]12CC[C@@H]3c4ccc(OC(=O)c5ccccc5)cc4CC[C@H]3[C@@H]1CC[C@@H]2O	54.4% (active)
CCCCOC(=O)Nc1ccccc1C(N)=O	-5.7%
CC(C)OCC(O)CN (configuration not stated)	-11.2%
CCCOC(=O)Nc1nc2ccccc2o1	-0.4%
O=C(OCc1nnc(-c2ccccc2)o1)c1ccc2c(c1)OCCO2	5.4%

Compound	cytotoxicity
Cc1ccccc1Cn1cc(NC(=O)c2noc3c2CC(C(C)(C)C)CC3)cn1 (configuration not stated)	-6.5%
Nc1ccc(CCS(N)(=O)=O)cc1	12.4%
COc1ccc(CCn2c(C)ccc2C)cc1OC	-8.8%
CN(c1ccccc1)S(=O)(=O)c1ccc(C(=O)Nc2nnc(-c3ccc(F)cc3)o2)cc1	62.8% (active)
Cc1cc2cc(CNC(=O)c3ccc4c(c3)OCO4)ccc2[nH]1	15.6%
O=C(Nc1nccs1)c1nc(-c2ccccc2)n(-c2ccccc2)n1	76.3% (active)
O=C(O)c1ccc(CS(=O)(=O)c2cccc(C(F)(F)F)c2)o1	0.8%
COC(=O)c1ccc(C(=O)OC)c(NC(=O)CSc2nc(-c3ccco3)cc(C(F)(F)F)n2)c1	-21.1%
CC1=C(C)C(=O)NC(Nc2nc(C)c3cc(C)cc(C)c3n2)N1 (configuration not stated)	90.8% (active)
FC(F)(F)c1cccc(CN2CCCCCC2)c1	-5.3%
Cc1ccc2nc(-c3ccccn3)cc(C(=O)N3CCN(c4ncccn4)CC3)c2c1	13.2%
Cc1cccc(N2CCN(C(=O)c3ccncc3)CC2C)c1 (configuration not stated)	7.3%
O=[n+]1c2c(n([O-])c3cc(F)ccc31)CCCC2	0.3%
CSc1nc2cc(Cl)ccc2s1	-3.5%
COc1ccc(CSc2nnc(N)s2)cc1F	49.9%
COc1cccc(C2=CC(c3ccc(N(C)C)cc3)n3ncnc3N2)c1 (configuration not stated)	-1.1%
COc1ccc2c(c1)OC(O)(C(F)(F)F)CC2=O (configuration not stated)	-1.5%
Cc1ccc(-n2ncc3c(NCc4ccco4)ncnc32)c(C)c1	5.4%
COC(=O)c1ccsc1NC(=O)C1COc2ccccc2O1 (configuration not stated)	4.6%
O=C(c1ccc(Cn2cc(Cl)cn2)cc1)N1CCN(c2ccccc2)CC1	4.2%
